# Results from PubChem BioAssay.
# Active and inactive are the calls of the source. The rule behind the calls is not given here.
# Biological target: Pantothenate synthetase (Mycobacterium tuberculosis (strain ATCC 25618 / H37Rv)) (UniProt P9WIL5)
# Test: Coupled enzyme confirmation of inhibitors against recombinant Mtb PanC (AID 375);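 note: 0% = full reaction with vehicle and 100% = no enzyme background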
# Conditions: coupled enzyme assay; at 10 µM, hits give high values
# Sequence of Pantothenate synthetase (Mycobacterium tuberculosis (strain ATCC 25618 / H37Rv)) (P9WIL5 whole entry, looked up): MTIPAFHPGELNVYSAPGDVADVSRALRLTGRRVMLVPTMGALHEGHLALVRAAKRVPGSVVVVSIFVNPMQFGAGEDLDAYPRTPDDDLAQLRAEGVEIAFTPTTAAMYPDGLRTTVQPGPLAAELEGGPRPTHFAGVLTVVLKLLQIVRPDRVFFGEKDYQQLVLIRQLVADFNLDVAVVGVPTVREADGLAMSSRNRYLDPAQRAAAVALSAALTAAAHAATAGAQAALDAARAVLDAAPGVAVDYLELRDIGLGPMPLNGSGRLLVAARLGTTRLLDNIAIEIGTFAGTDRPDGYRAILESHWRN
row,SMILES,inhibition
1,CC1(C)CC(=O)c2cnc(NC(=O)CCc3ccccc3)nc2C1,0% (inactive)
2,COc1ccc(C2=Nn3c(nnc3-c3ccccc3)SC2)cc1OC,0% (inactive)
3,COc1cccc(N2CCN(Cc3nc(N)nc(Nc4ccccc4OC)n3)CC2)c1,0% (inactive)
4,O=C(OC1CCOC1=O)c1ccc(S(=O)(=O)N2CCCCCC2)cc1 (stereo not given),0% (inactive)
5,CC(C)C1N=C2c3ccccc3N=C(SCC(=O)NCCc3ccc(S(N)(=O)=O)cc3)N2C1=O (stereo not given),0% (inactive)
6,CCOC(=O)Cn1nc(-c2ccc(Cl)cc2)cc1N,0% (inactive)
7,CC12C(=O)N(CCC(=O)O)C(=O)C1C1C=CC2C1 (stereo not given),0% (inactive)
8,CC1=C(C(N)=O)C(c2ccncc2)n2nc(-c3ccccc3Cl)nc2N1 (stereo not given),0% (inactive)
9,CC1(C)S[C@@H]2[C@H](NC(=O)C(C(=O)O)c3ccccc3)C(=O)N2[C@H]1C(=O)O (stereo not given in full),0% (inactive)
10,C#CCN(C)Cc1ccccc1,3% (inactive)
11,O=S(=O)(c1ccccc1)c1nc(-c2ccco2)oc1NCCCN1CCOCC1,0% (inactive)
12,CCCc1cc(N2CCCC2)n2nc(C)c(-c3ccccc3)c2n1,0% (inactive)
13,CC(=O)N1CCc2cc(S(=O)(=O)NC(CC(C)C)C(=O)N3CCn4c3nc3ccccc34)ccc21 (stereo not given),0% (inactive)
14,COc1ccc2c(c1)n([O-])c1c([n+]2=O)CCC1,0% (inactive)
15,COCCn1c(SCC(=O)Nc2ccc3c(c2)OCCO3)nc2c(c1=O)SC(C)C2 (stereo not given),3% (inactive)
16,Cc1cc(C)nc(SCC(=O)Nc2ccc(S(=O)(=O)Nc3nccs3)cc2)n1,0% (inactive)
17,CCn1c(=N)n(CC(O)c2ccco2)c2ccccc21 (stereo not given),0% (inactive)
18,Cc1ccc(S(=O)(=O)c2nc(-c3ccco3)oc2SCC(=O)NCC2CCCO2)cc1 (stereo not given),0% (inactive)
19,Cc1ccccc1CN1CCN(C(=O)c2cccc(F)c2)CC1,0% (inactive)
20,COc1ccc(-c2nnc(SCC(=O)NC(C)c3ccccc3)o2)cc1 (stereo not given),0% (inactive)

row,SMILES,inhibition
1,COC(=O)c1sc(N)c(C(=O)OC)c1COC(=O)C1CC(=O)N(Cc2ccco2)C1 (stereo not given),3% (inactive)
2,O=C(OCc1nnc(-c2ccc(Cl)cc2)o1)c1ccc(=O)n(Cc2ccccc2)n1,0% (inactive)
3,Brc1ccc2[nH]ncc2c1,10% (inactive)
4,COC(=O)c1ccc(CSc2nc3c(cnn3-c3ccc(C)c(C)c3)c(=O)[nH]2)o1,3% (inactive)
5,COc1cc(CNc2ccc(N3CCOCC3)c(C(=O)O)c2)ccc1OCC(N)=O,1% (inactive)
6,O=C(Cn1cnc2c(nnn2-c2ccc(F)cc2)c1=O)NCc1ccco1,0% (inactive)
7,O=C(O)c1cccc(NS(=O)(=O)c2ccc3nnn(O)c3c2)c1,0% (inactive)
8,Cn1c(SCC(=O)c2cc3ccccc3o2)nnc1-c1ccccc1,1% (inactive)
9,CN(C)/C=c1\sc2c(C#N)cc(C(=O)c3ccc(Br)cc3)n2c1=O,5% (inactive)
10,CCOC(=O)C1C2C=CC3(CN(c4cccc(Cl)c4)C(=O)C13)O2 (stereo not given),0% (inactive)
11,CC(C)(C)C1=C[C@@H](CO)C[C@@H](CO)C1,0% (inactive)
12,Cc1cccc(-n2ncc3c(N)ncnc32)c1,3% (inactive)
13,COc1c(Br)cc2c(C)c(C(=O)O)oc2c1Br,2% (inactive)
14,CCCn1cc(SCC(N)=O)c2ccccc21,0% (inactive)
15,O=S(=O)(Cc1ccccc1)N1CCCCCC1,0% (inactive)
16,CCOC(=O)c1[nH]c2ccc(Br)cc2c1NC(=O)CNC,4% (inactive)
17,CCCNC(=O)CS(=O)(=O)Cc1nc(-c2cccc(OC)c2)oc1C,0% (inactive)
18,CC1Cc2nc(SCC(=O)Nc3ccccc3F)n(C)c(=O)c2S1 (stereo not given),7% (inactive)
19,Cc1ccc(C)c(NC(=O)CC(NCCCN2CCOCC2)C(=O)O)c1 (stereo not given),7% (inactive)
20,CCOC(=O)N1CCN(C(=O)CSCC(=O)Nc2nc(-c3ccc(OC)cc3)cs2)CC1,0% (inactive)
